# DT40 TDP1 CPT: growth inhibition of DT40 Tdp1-/-;hTDP1 cells with camptothecin (screen for TDP1 inhibitors); Potency, µM (titrated, usually from 46.2 µM), for inactives: at the highest dose activity change, negative = growth inhibition, most hits filed as inhibitors; 420,000 compounds, 12% hits; chicken DT40 Tdp1-/-;hTDP1 cells + 20 nM CPT, ATP luminescence, 48 h; also: potency is read from the fitted curve at half-maximal effect; nearly all actives have a fitted effect of over 55% in size
#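 Chicken DT40 Tdp1-/- cells stably complemented with human TDP1 were seeded at 400 cells/well in medium containing 20 nM camptothecin, exposed to pin-transferred compounds, and grown at 37 °C for at least 48 hr. Viability was read as ATP luminescence.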
# TDP1 inh: TDP1 (human) enzyme inhibition; Potency, µM (titrated, usually from 130 µM), without a hit: at the top dose activity change, negative = inhibition, hits mostly inhibitors; AID 485290; Q9NUW8; recombinant TDP1, AlphaScreen DNA substrate cleavage; 350,000 compounds, 0.28% hits; also: potency is read from the fitted curve at half-maximal effect; nearly all actives have a fitted effect of over 40% in size
#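 Recombinant E. coli-expressed Tdp1 (1 nM) preincubated with compound 15 min at RT, then 5'-biotin/3'-phosphotyrosine-FITC DNA substrate (15 nM) added for 5 min. AlphaScreen beads (10 ug/ml) added, 10 min RT; tyrosine-FITC cleavage read as signal loss.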
# Six1-Eya2 blk: inhibitors of human Six1/Eya2 interaction; Q15475+O00167; AlphaScreen GST-Six1/His-Eya2 binding, biochemical; active compounds read low; activity change, % (test concentration not listed); 360,000 compounds, 0.56% hits; in the data active = activity change below about -65%; inconclusive = mostly about -30% to -63%
# Target sequence (O00167 whole entry, looked up): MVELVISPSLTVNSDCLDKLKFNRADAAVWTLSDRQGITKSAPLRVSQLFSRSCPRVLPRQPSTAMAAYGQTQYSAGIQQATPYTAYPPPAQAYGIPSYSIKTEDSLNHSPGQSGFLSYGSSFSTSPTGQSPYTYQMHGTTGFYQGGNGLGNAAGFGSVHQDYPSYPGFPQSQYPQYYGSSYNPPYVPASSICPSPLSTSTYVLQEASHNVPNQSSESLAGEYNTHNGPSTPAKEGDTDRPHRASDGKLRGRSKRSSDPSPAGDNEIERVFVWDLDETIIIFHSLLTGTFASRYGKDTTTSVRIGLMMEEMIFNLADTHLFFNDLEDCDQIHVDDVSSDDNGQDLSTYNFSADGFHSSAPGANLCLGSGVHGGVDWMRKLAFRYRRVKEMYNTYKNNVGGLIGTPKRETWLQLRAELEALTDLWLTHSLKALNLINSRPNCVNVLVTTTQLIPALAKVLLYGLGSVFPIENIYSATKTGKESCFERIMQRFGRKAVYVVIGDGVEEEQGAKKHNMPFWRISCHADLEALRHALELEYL
# Target sequence (Q15475 whole entry, looked up): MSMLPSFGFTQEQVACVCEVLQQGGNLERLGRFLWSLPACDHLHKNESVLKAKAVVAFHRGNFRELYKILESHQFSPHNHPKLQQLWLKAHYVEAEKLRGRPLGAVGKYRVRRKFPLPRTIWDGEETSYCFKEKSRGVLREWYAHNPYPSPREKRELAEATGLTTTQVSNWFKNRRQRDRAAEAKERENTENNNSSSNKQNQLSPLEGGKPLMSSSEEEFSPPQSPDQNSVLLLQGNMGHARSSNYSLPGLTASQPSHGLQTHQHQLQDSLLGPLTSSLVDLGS
#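 AlphaScreen luminescence read after one hour at 37 °C in darkness. Pin-transferred compounds met GST-Six1 and His-Eya2 protein (5X stock 250 nM/500 nM) plus glutathione donor and Ni-chelate acceptor beads (5X, 50 ug/mL).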
# IL1B secr inh: inflammasome signaling inhibition, IL-1 beta readout; activity change, % at 57.5 µM; 360,000 compounds, 4.7% hits; THP-1 LPS/ATP IL-1B secretion, AlphaLISA, 16 h; active compounds read low; in the data active = activity change below about -50%; inconclusive = mostly about -30% to -49%
#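 Secreted IL-1B measured by AlphaLISA bead assay after 16 h compound exposure of THP-1 cells; compounds (final up to 57.5 uM) added 1 h before LPS (250 ng/mL) and ATP (1.25 mM) stimulation; lower signal means less secretion.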
# CtBP-E1A inh: blocks the CtBP interaction with E1A. AlphaScreen GST-E1A/His-CtBP binding, 1536-well; active compounds read low. activity change, % (test concentration not listed). 340,000 compounds, 0.49% hits; in the data active = activity change below about -65%; inconclusive = mostly about -30% to -63%
#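 AlphaScreen with 125 nM GST-E1A and 125 nM His-CtBP (5X stocks) in Tris pH 8.0, 300 mM NaCl, BSA, Tween 20, TCEP. Compounds preincubated 2 h at 37 deg C, then glutathione donor/nickel acceptor beads added for 1 h at 37 deg C in dark.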
# DT40 TDP1 no CPT: qHTS for Inhibitors of human tyrosyl-DNA phosphodiesterase 1 (TDP1): qHTS in cells in absence of CPT. DT40 Tdp1-/- hTDP1 cells, no CPT, ATP luminescence, 48 h. Potency, µM (highest dose often 46.2 µM), without a hit: at the highest dose activity change, negative = growth inhibition, most hits filed as inhibitors. 420,000 compounds, 15% hits. AID 686978, 2013; also: potency is read from the fitted curve at half-maximal effect; nearly all actives have a fitted effect of over 55% in size
#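 Stably hTDP1-transfected Tdp1-null chicken DT40 cells were treated with library compounds minus camptothecin and grown for at least 48 hr at 37 °C, after which cellular ATP was quantified by luminescence.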
# * = called active by the depositor; ? = inconclusive; . = no result given; [ ] = dose if it differs, or a comment. An excerpt weighted towards active compounds, which were near 18% of everything screened. Unless noted, calls follow the shape of the dose curve; as a rule, active = well fitted curve in the direction sought with a large enough effect; inconclusive = small, poorly fitted or top-dose-only effect, or another doubt; inactive = no such curve, though single readings can be large; an effect the other way counts as inactive or inconclusive. % is scaled to controls: 0 for no effect and ±100 for the full control effect.
SMILES,DT40 TDP1 CPT,TDP1 inh,Six1-Eya2 blk,IL1B secr inh,CtBP-E1A inh,DT40 TDP1 no CPT
COc1ccc(-c2nnc3c4ccccc4c(C)nn23)cc1S(=O)(=O)N1CCN(CCO)CC1,?,-2%,-71*,-6,-82*,?
O=C(COc1ccccc1-c1ccccc1)NCCN1C(=O)S/C(=C\c2cccnc2)C1=O,16µM*,-3%,5,-1,2,16µM*
Cc1cc(C)n(-c2nnc3n2N=C(c2c[nH]c4ccccc24)CS3)n1,21µM*,7%,-1,-10,1,15µM*
CC(C)c1nc2scc(-c3ccc(Cl)cc3)c2c(=O)n1N,26µM*,4%,-1,-19,1,?
Cc1nc2nc(SCC(=O)c3cccc([N+](=O)[O-])c3)[nH]c2cc1Br,?,0%,-6,3,-2,18µM*
CC1=NN(c2ccccc2)C(=O)/C1=C\c1cn(CCC#N)nc1-c1ccc(Cl)cc1,?,2%,6,-85*,9,?
COc1ccc(CCn2c(-n3nc(C)cc3C)nc3c2c(=O)[nH]c(=O)n3C)cc1,1.8µM*,.,-18,49,-7,1.6µM*
COc1ccc(-c2nc(CN3CCN(c4ncnc5ccccc45)CC3)c(C)o2)c(OC)c1,8.2µM*,9%,-7,?,-13,5.8µM*
O=C(c1ccco1)N1CCN(c2nc3c(F)cc(F)cc3s2)CC1,?,0%,.,.,.,?
CCCC(=O)Nc1cc(OC)c(NC(=O)NC2CCCCC2)cc1OC,-19%,6%,-2,-4,9,-16%
COc1cccc(C(=O)Nc2ccc(NC(=O)Cc3ccccc3)cc2)c1,2%,4%,3,2,1,?
COc1ccc(NC(=O)CCC(=O)Nc2cc(OC)c(NC(=O)c3cccs3)cc2OC)cc1,-22%,-12%,-79*,-12,-79*,?
COc1ccc(CNC(=O)C2CCC(CNc3c(N4CCCCC4)c(=O)c3=O)CC2)cc1 (stereo not given),1%,.,-9,87,-12,-3%
Cc1cccn2c(=O)c3cc(C(=O)NC4CCCCCC4)sc3nc12,?,4%,0,14,-16,?
O=C(Nc1cc(Cl)cc(Cl)c1)c1ccc(F)c(S(=O)(=O)N2CCc3ccccc32)c1,5.8µM*,3%,.,.,.,9.2µM*
CC1CCN(C2=NC(=O)/C(=C/c3cn(-c4ccccc4)nc3-c3cccc(S(=O)(=O)N(C)C)c3)S2)CC1,7.3µM*,4%,-7,-30,2,6.5µM*
O=C(COC(=O)c1ccc(N2CCCC2=O)cc1)c1ccccc1,2%,4%,24,-8,0,-20%
CCCn1c(-c2ccccc2)nc2c(=O)n(C)c(=O)[nH]c21,-5%,1%,11,5,-6,0%
Cc1ccc(C(=O)NC2CCCC2)cc1S(=O)(=O)N1CCCCC1,-22%,4%[56.1 µM],6,27,9,11%
O=C(CSc1ncnc2scc(-c3ccccc3)c12)N1CCN(Cc2ccc3c(c2)OCO3)CC1,?,8%,-27,-25,-2,13µM*
COc1ccc(N(C(=O)Cn2nnc3ccccc32)C2(C(=O)NC3CCCC3)CCCCC2)cc1,?,0%,0,-58*,5,?
Cc1cc(C)n(-c2nc(SCC(=O)Nc3nccs3)c3c4c(sc3n2)COC(C)(C)C4)n1,?,1%,-3,0,-1,23µM*
CSc1nc2ncc(-c3ccsc3)c(N)n2n1,9%,-1%,-3,-4,.,-27%
Cc1c(CN2CCc3c([nH]c4ccccc34)C2C2CCCCC2)cnn1C (stereo not given),-3%,3%,-10,-7,-17,16µM*
Cn1ncc(C#N)c1/N=C/N1CCOCC1,-3%,1%,2,6,8,-22%
SMILES,DT40 TDP1 CPT,TDP1 inh,Six1-Eya2 blk,IL1B secr inh,CtBP-E1A inh,DT40 TDP1 no CPT
COc1ccc(CNCC(O)(c2ccccc2)c2ccc(F)cc2)cc1OC (stereo not given),?,.,2,-88*,-7,15µM*
CCCS(=O)(=O)c1c(S(=O)(=O)CCC)c2c(N)cccn2c1C(=O)c1ccc(OC)cc1,-23%,5%,-7,-16,10,-18%
CC(C)(C)c1ccc(OCCCN2CCCC2)cc1,?,.,14,0,.,13µM*
COc1ccc(NC(=O)COC(=O)CCC2CCCCC2)cc1,-2%,-5%,-1,-3,18,-15%
CCCS(=O)(=O)c1c(S(=O)(=O)CCC)c2ccccn2c1C(=O)OC,21µM*,2%,-2,7,6,16µM*
N#C/C(=C(/O)c1cc2ccccc2o1)c1nc2ccccc2s1,?,1%,-1,0,5,13µM*
CC1CCC(NC(=O)C2(C)Cc3ccccc3C(=O)N2Cc2ccccc2Cl)CC1 (stereo not given),?,-3%,.,.,.,23µM*
Cc1cc(C)c(S(=O)(=O)Nc2cccc(-c3cn4ccccc4n3)c2)c(C)c1,18µM*,12%,.,.,.,29µM*
Cc1nn(-c2ccccc2)c(C)c1CNC(=O)c1ccc(S(=O)(=O)NCc2ccco2)cc1,-5%,4%,-2,19,14,3%
CCc1ccc2c(CC(=O)Nc3cccc(S(=O)(=O)N4CCOCC4)c3)coc2c1,-10%,2%,0,-17,.,?
CCOc1cc(C(=O)N2CCC(c3ccncc3)CC2)cc(OCC)c1OCC,-17%,-4%,.,.,.,-11%
COc1ccc(OC)c(N(CC(=O)NCCSCc2ccco2)S(=O)(=O)c2ccc(OC)c(OC)c2)c1,13µM*,1%,3,18,-5,16µM*
O=C1OCC(c2ccccc2)=C1c1ccccc1[N+](=O)[O-],-10%,3%,-4,32,2,?
Cc1cc(C)c2[nH]c(=O)c(C(c3nnnn3Cc3ccc4c(c3)OCO4)N3CCC(C)CC3)cc2c1 (stereo not given),?,0%,5,-22,9,16µM*
CC1O[C@@H](OC2C(O)C(O)C(CO)O[C@H]2OC2C[C@]3(C)C(CC(O)C4[C@@H]([C@]5(C)CC[C@@H](C(C)(C)O)O5)CC[C@]43C)[C@@]3(C)CCC(O)C(C)(C)C23)C(O)C(O)C1O (stereo not given in full),-1%,0%,9,20,2,8%
CCOc1ccc(CCNC(=O)c2nnc(Cc3cc(OC)c(OC)c(OC)c3)o2)cc1OCC,21µM*,0%,.,.,.,?

# Screens deposited in PubChem BioAssay by National Center for Advancing Translational Sciences (NCATS).
